The source of these data is PubChem BioAssay AID743373 (National Center for Advancing Translational Sciences (NCATS), 2014).

This experiment deals with Galactokinase (Homo sapiens) (UniProt P51570). Kind of experiment: qHTS for Inhibitors of Human Galactokinase (GALK): Confirmation Assay for SAR round 4. The settings on record: recombinant GALK, ADP-Glo luminescence, 1 h. An excerpt:
Inherited deficiency of galactose-1-phosphate uridyltransferase (GALT) can result in a potentially lethal disorder called Classic Galactosemia (OMIM 230400). Several lines of evidence indicate that an elevated level of galactose-1-phosphate (gal-1-p), the product of galactokinase (GALK), is a major, if not sole, pathogenic mechanism in patients with classic galactosemia. Therefore, finding inhibitors of GALK is a potential novel therapy for this inherent metabolic disease and is the long term goal of this project. Active compounds observed in the qHTS GALK assay (AID: 1868) were cherry picked and re-screened for validation. GALK (provided by Kent Lai) was assayed using ATP and D-(+)-Galactose (Sigma-Aldrich cat# G0750) as substrates. Promega ADP-Glo technology was used to detect the ADP product formed after the kinase reaction. […]
Two uL/well of ATP-buffer solution (35 uM ATP, 20mM HEPES pH8.0, 5 mM MgCl2, 60 mM NaCl, 1 mM DTT, 0.01% BSA final concentration) was dispensed into 1536-well, assay plates (Greiner, solid white medium-binding plates) with Aurora Discovery BioRAPTR Flying Reagent Dispenser (FRD; Beckton-Dickenson). […] Luminescence was detected with the ViewLux plate reader (Perkin Elmer, Waltham, MA) using a 1 sec exposure time and 2x binning.

Results filed as inconclusive are left out. Calls of active or inactive are those of the source. Calls follow the shape of the dose curve; as a rule, active = well fitted inhibition curve with a large enough effect; inconclusive = small, poorly fitted or top-dose-only effect; inactive = flat fitted curve, though single readings scatter.

Galactokinase (Homo sapiens), sequence (P51570 whole entry, looked up): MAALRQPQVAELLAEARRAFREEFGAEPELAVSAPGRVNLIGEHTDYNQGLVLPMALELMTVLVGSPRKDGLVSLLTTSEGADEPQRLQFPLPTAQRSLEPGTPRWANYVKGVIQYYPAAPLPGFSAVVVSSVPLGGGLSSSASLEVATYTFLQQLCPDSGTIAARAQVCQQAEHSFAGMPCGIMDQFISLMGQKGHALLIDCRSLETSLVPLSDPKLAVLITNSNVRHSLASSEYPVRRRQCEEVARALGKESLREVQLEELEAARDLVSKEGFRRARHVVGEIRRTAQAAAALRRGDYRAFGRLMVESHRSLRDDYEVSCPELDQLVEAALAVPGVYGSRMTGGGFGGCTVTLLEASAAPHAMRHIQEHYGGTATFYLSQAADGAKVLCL

Turning to `CC1=C(C(=O)Nc2nncs2)C(c2nn(C)cc2Cl)N=C(Nc2nc3ccccc3o2)N1` (configuration not stated), the Potency is 6.85 µM (active).
`Cn1cc(Br)c(C2N=C(Nc3nc4ccccc4o3)NC3=C2C(=O)CCC3)n1` (configuration not stated): the Potency was 4.32 µM (active).
